In assay [1] the target is Cell division control protein 42 homolog (Homo sapiens) (UniProt P60953). In words: activated mutant Cdc42 GTP-binding inhibitors, dose response, biochemical, multiplex bead flow cytometry, Bodipy-FL-GTP (AID 1333;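 active = fitted half-maximal concentration within the tested dose range, moderate curve steepness, a statistically real signal drop, and little compound fluorescence or tag-binding interference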). (Flow cytometry measures light scatter and fluorescence of single cells or particles in a stream.)
Sequence of Cell division control protein 42 homolog (Homo sapiens) (P60953 whole entry, looked up): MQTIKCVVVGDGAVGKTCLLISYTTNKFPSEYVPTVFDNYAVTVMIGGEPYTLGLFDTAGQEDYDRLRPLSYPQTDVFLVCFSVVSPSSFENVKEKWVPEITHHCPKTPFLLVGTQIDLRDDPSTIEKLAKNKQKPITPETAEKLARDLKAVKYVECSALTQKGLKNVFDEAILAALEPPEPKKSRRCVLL
For assay [2] the target is unchanged. Nature of the assay: wildtype Cdc42 GTP-binding inhibitors, dose response, biochemical, multiplex bead flow cytometry, Bodipy-FL-GTP (AID 1334;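 active = fitted half-maximal concentration within the tested range, moderate curve steepness, significant signal drop, and little compound fluorescence or bead-linkage interference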). Particulars: bead-based flow cytometry, Bodipy-FL-GTP binding to GST-Cdc42; at 100 µM (top of the series) unless noted.
The target in assay [3] is GTPase HRas (Homo sapiens) (UniProt P01112). In words: inhibitors of GTP binding to wildtype Ras, dose response, biochemical, multiplex bead flow cytometry (AID 1335). To be noted: bead-based flow cytometry, Bodipy-GTP binding to GST-Ras; at 100 µM (top of the series) unless noted.
Sequence of GTPase HRas (Homo sapiens) (P01112 whole entry, looked up): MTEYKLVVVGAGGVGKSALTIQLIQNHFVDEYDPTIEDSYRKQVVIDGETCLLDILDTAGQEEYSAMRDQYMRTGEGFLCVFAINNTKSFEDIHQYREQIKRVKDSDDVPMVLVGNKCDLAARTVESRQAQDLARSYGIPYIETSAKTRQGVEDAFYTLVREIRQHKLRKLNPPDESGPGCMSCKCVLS
Assay [4] relates to Ras-related protein Rab-7a (dog), GTP binding. Nature of the assay: Rab7 GTP binding inhibitors, potency, dose response, biochemical, wildtype, multiplex bead flow cytometry (AID 1336; call rule not given here).
The target of assay [5] is Ras-related C3 botulinum toxin substrate 1 (Homo sapiens) (UniProt P63000). In words: wildtype Rac1 GTP binding inhibitors, dose response, biochemical, multiplex bead flow cytometry (AID 1340;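 active = dose curve with midpoint inside tested range, moderate steepness, plateau gap beyond fit error, low compound glow and bead-link interference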). Particulars: GST-Rac1 beads, Bodipy-FL-GTP binding; at 100 µM (top of the series) unless noted.
Assay [6] deals with GTPase HRas (Homo sapiens) (UniProt P01112). Nature of the assay: activated Ras mutant GTP binding inhibitors, dose response, biochemical, multiplex bead flow cytometry (AID 1341;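 active = dose-response curve with midpoint inside the tested range, moderate steepness, significant amplitude and little compound fluorescence or bead-attachment interference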;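 note: GST-tagged constitutively activated Ras mutant immobilized on beads and multiplexed with other GTPases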).

Structures are written as SMILES. For part of these data: Measured potencies and affinities stand elsewhere. Active and inactive are the calls of the source.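 Rule for the calls, unless noted: active = fitted half-maximal concentration within 10 nM to 100 µM, steepness 0.5 to 2, significant signal drop, low assay interference; inactive = the rest.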

`CCN1CCN(c2nc3c(c(=O)n(C)c(=O)n3C)n2Cc2cccc3ccccc23)CC1`: the result in assay [1], in assay [4] and in assay [6] was inactive. Moreover, the fluorescence, percent of control (lower = inhibition) in assay [2] amounted to 43.1%. In assay [3], this compound had a GTP binding, percent of control of 92.2%. The compound also displayed a GTP binding signal, raw median fluorescence (lower = inhibition) (MCF (arbitrary fluorescence units)) in assay [5] of 314.
For `Cc1ccc(-c2cn3cccc(C)c3n2)cc1`, the compound was called inactive in assay [1], in assay [4] and in assay [6]. This compound also had a fluorescence, percent of control (lower = inhibition) in assay [2] of 35.6%. Also, the GTP binding, percent of control in assay [3] worked out at 86%. The GTP binding signal, raw median fluorescence (lower = inhibition) (MCF (arbitrary fluorescence units)) in assay [5] is 167.
For the compound `O=C(O)c1cc(-c2ccc(/C=C3/SC(=S)N(Cc4ccccc4)C3=O)o2)ccc1Cl`, the call in assay [1], in assay [4] and in assay [6] was inactive. The fluorescence, percent of control (lower = inhibition) in assay [2] came out at 31.5%. Moreover, the GTP binding, percent of control in assay [3] came to 61.5%. In addition, in assay [5], the GTP binding signal, raw median fluorescence (lower = inhibition) (MCF (arbitrary fluorescence units)) is 154.
As for `NC(=O)NOCc1ncc(C(F)(F)F)cc1Cl`, the result in assay [1], in assay [4] and in assay [6] was inactive. Besides, the fluorescence, percent of control (lower = inhibition) in assay [2] worked out at 36.2%. In assay [3], the GTP binding, percent of control came out at 81.2%. In assay [5], this compound had a GTP binding signal, raw median fluorescence (lower = inhibition) (MCF (arbitrary fluorescence units)) of 274.
On to `COc1cc(/C=N/Nc2nc(C)nc3c2cnn3-c2ccccc2)ccc1O`, for which the compound was called inactive in assay [1], in assay [4] and in assay [6]. This compound also registered a fluorescence, percent of control (lower = inhibition) in assay [2] of 87.1%. Moreover, the GTP binding, percent of control in assay [3] was found to be 128%. In addition, in assay [5], the GTP binding signal, raw median fluorescence (lower = inhibition) (MCF (arbitrary fluorescence units)) was 241.
As for `OCCC1CN(Cc2cccc(O)c2)CCN1CCc1ccccc1` (stereo not given), the call in assay [1], in assay [4] and in assay [6] was inactive. The fluorescence, percent of control (lower = inhibition) in assay [2] amounted to 40.6%. In assay [3], this compound registered a GTP binding, percent of control of 90.6%. The GTP binding signal, raw median fluorescence (lower = inhibition) (MCF (arbitrary fluorescence units)) in assay [5] was found to be 342.
In the case of `O=c1c2ccccc2nc2c3ccccc3c(Cl)nn12`, the compound was classed as inactive in assay [1], in assay [4] and in assay [6]. The compound also gave a fluorescence, percent of control (lower = inhibition) in assay [2] of 36.6%. The GTP binding, percent of control in assay [3] was 83.1%. The GTP binding signal, raw median fluorescence (lower = inhibition) (MCF (arbitrary fluorescence units)) in assay [5] was 213.
`Cc1ccc(S(=O)(=O)N(C)C)cc1NC(=O)COC(=O)c1ccc(Cl)cc1`: the compound was classed as inactive in assay [1], in assay [4] and in assay [6]. For the same compound, in assay [2], the fluorescence, percent of control (lower = inhibition) turned out to be 39.2%. In assay [3], this compound yielded a GTP binding, percent of control of 86%. In assay [5], the GTP binding signal, raw median fluorescence (lower = inhibition) (MCF (arbitrary fluorescence units)) was determined as 265.
For `Cc1ccc(CNCc2c(C)[nH]c(C)c2C(=O)O)cc1`, the result in assay [1], in assay [4] and in assay [6] was inactive. The compound further registered a fluorescence, percent of control (lower = inhibition) in assay [2] of 64.4%. In assay [3], this compound yielded a GTP binding, percent of control of 88.9%. Further, the GTP binding signal, raw median fluorescence (lower = inhibition) (MCF (arbitrary fluorescence units)) in assay [5] was 34.6.
Take `S=C(Nc1ccc(Oc2ccccc2)cc1)NC1CCCCCC1`: the call in assay [1], in assay [4] and in assay [6] was inactive. In assay [2], this compound displayed a fluorescence, percent of control (lower = inhibition) of 28%. The compound further displayed a GTP binding, percent of control in assay [3] of 87.3%. The compound further returned a GTP binding signal, raw median fluorescence (lower = inhibition) (MCF (arbitrary fluorescence units)) in assay [5] of 300.
`OC(c1ccc(OCc2ccccc2)cc1)c1nnc(-c2ccccc2)o1` (stereo not given): the result in assay [1], in assay [4] and in assay [6] was inactive. The compound further yielded a fluorescence, percent of control (lower = inhibition) in assay [2] of 92.3%. Also, the GTP binding, percent of control in assay [3] came to 177%. In assay [5], this compound yielded a GTP binding signal, raw median fluorescence (lower = inhibition) (MCF (arbitrary fluorescence units)) of 173.
In the case of `Cc1ccc(N=Nc2c(N)[nH]n3c(=O)cc(-c4ccccc4)nc23)cc1`, the result in assay [1], in assay [4] and in assay [6] was inactive. Moreover, the fluorescence, percent of control (lower = inhibition) in assay [2] turned out to be 64.1%. Further, the GTP binding, percent of control in assay [3] was 125%. The same compound had a GTP binding signal, raw median fluorescence (lower = inhibition) (MCF (arbitrary fluorescence units)) in assay [5] of 118.
In the case of `O=C(O)CSc1ccc2nnc(-c3cccnc3)n2n1`, the compound was classed as inactive in assay [1], in assay [4] and in assay [6]. The compound further showed a fluorescence, percent of control (lower = inhibition) in assay [2] of 35.6%. The same compound came in with a GTP binding, percent of control in assay [3] of 73.9%. This compound came in with a GTP binding signal, raw median fluorescence (lower = inhibition) (MCF (arbitrary fluorescence units)) in assay [5] of 151.
With `CC(C)NC(=S)N=Nc1c(O)[nH]c2ccc([N+](=O)[O-])cc12`, the compound was classed as inactive in assay [1], in assay [4] and in assay [6]. The fluorescence, percent of control (lower = inhibition) in assay [2] was 29.1%. In assay [3], this compound came in with a GTP binding, percent of control of 67.1%. Further, the GTP binding signal, raw median fluorescence (lower = inhibition) (MCF (arbitrary fluorescence units)) in assay [5] is 128.
As for `Cc1cccc(C)c1CNc1ncccc1C(=O)O`, the result in assay [1], in assay [4] and in assay [6] was inactive. In assay [2], this compound registered a fluorescence, percent of control (lower = inhibition) of 59%. In assay [3], this compound registered a GTP binding, percent of control of 215%. The GTP binding signal, raw median fluorescence (lower = inhibition) (MCF (arbitrary fluorescence units)) in assay [5] came to 56.4.

Source of the values: PubChem BioAssay.
